Results from PubChem BioAssay.
Records with an inconclusive call do not appear. Active and inactive are the calls of the source.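 Rule for the calls, unless noted: active = growth inhibition above 25% in both replicates, a cutoff set 3 SD above the mean; inconclusive = above 25% in only one replicate; inactive = the rest.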

How the values were obtained:
[1] = Her2 expression decrease, cell viability multiplex – SKBR3 breast tumor cells, AlphaScreen, ATP viability, primary screen (AID 461;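 active = Her2 level under about 52% in both replicate screens, with viability over 70% of control, limit read from the data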;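 for Her2 level: lower value means less Her2 protein in the cells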;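 for viability: percent of carrier control wells set as 100% viability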); details: SKBR3 Her2 protein level, 18-24 h, measured here: SKBR3 viability, ATP luminescence, at 10 µM
[2] = target: Receptor tyrosine-protein kinase erbB-2 (Homo sapiens) (UniProt P04626); assay: as above; details: 18-24 h, at 10 µM, stronger effect = lower value
Chain of Receptor tyrosine-protein kinase erbB-2 (Homo sapiens) (P04626 whole entry, looked up): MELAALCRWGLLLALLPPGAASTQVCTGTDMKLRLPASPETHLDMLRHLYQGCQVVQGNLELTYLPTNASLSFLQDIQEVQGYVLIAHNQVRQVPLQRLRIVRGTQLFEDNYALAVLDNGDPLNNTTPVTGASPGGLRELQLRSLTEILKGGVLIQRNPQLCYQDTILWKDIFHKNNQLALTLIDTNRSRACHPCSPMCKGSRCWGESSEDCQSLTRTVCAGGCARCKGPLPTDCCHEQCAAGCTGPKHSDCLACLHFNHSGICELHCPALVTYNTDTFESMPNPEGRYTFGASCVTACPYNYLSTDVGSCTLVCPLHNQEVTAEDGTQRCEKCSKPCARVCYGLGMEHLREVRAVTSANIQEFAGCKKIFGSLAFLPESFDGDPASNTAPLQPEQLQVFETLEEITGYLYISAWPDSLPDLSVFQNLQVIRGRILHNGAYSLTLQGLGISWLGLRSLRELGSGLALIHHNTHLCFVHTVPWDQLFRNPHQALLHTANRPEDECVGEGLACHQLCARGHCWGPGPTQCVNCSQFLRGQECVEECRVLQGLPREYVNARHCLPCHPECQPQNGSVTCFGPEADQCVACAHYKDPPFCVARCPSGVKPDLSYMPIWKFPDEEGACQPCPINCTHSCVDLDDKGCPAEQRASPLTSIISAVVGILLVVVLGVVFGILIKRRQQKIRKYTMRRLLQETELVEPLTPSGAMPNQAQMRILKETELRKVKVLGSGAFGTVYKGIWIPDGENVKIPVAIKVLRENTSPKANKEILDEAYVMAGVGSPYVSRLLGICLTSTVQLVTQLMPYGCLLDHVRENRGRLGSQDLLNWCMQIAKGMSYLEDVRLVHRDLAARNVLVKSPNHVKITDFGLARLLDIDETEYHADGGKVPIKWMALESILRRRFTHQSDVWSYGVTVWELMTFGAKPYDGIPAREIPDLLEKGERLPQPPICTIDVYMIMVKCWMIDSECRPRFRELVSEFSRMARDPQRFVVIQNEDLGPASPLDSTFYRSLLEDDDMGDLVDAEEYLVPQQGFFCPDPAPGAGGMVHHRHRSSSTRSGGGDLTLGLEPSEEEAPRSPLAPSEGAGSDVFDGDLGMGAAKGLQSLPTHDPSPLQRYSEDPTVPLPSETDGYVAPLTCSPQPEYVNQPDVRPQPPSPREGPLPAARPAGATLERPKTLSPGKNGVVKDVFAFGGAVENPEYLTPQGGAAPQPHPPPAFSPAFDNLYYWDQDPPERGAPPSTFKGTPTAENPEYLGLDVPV

[3] = reduced viability of SK-BR-3 breast cancer cells – cell-based, 24 h, human, pilot screen (AID 572;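 active = viability at or below 10% of carrier control in both of two separate runs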;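 note: compound exposure lasted between 18 and 24 h rather than exactly 24 h; 100% = carrier-treated control wells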); details: SK-BR-3 viability, CellTiter-Glo luminescence, at 10 µM, stronger effect = lower value
[4] = HUVEC growth inhibition – cell-based, human, primary screen (AID 575;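 active = viability at or below 30% in both replicate assays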;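 note: 100% = median of untreated cell wells with 0.1% DMSO on each plate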); details: HUVEC proliferation, CellTiter-Glo luminescence, 72 h; at 10 µM; stronger effect = lower value
[5] = H69AR cell proliferation blockers – human, duplicate replicates, primary screen (AID 580;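 active = viability at or under a set limit in both replicates, limit being median viability minus 3 SD, cut at about 48% in these data, passing the limit was not always enough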;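 note: 100% = mean luminescence of untreated wells and 0% = no signal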); details: H69AR lung tumor cells viability, ATP luminescence, 72 h; at 10 µM; stronger effect = lower value
[6] = MRP1 drug-resistance reversers in H69AR cells – cell-based, doxorubicin co-treatment, pilot screen (AID 601;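 active = viability loss from added drug above about 55%, and viability with drug at most 40%, in both replicates, limit read from the data, passing the limit was not always enough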); details: CellTiter-Glo, 72 h, at 10 µM; for differential viability (reversal): stronger effect = higher value
[7] = yeast transport mutant growth inhibition pilot in 384-well plates, post-Golgi transport modulator project (AID 636; in the data active = inhibition above about 31%); details: absorbance 615 nm, about 18 h, stronger effect = higher value
[8] = growth suppression of yeast trafficking mutant, preliminary HTS, modulators of trafficking downstream of Golgi apparatus project, 1536-format plate, OD 615 nm (AID 637; in the data active = inhibition above about 30%); details: yeast transport mutant growth, absorbance 615 nm, 18 h; stronger effect = higher value
[9] = S. cerevisiae growth inhibition in permissive medium (OD615), pilot counter-assay for S. cerevisiae lifespan shortening project, permissive growth control (AID 705); details: OD615, 24 h, at 10 µM, stronger effect = higher value
[10] = S. cerevisiae growth inhibition in restrictive medium, OD615, pilot screen, restrictive growth control, yeast lifespan reduction project (AID 706;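 active = growth inhibition above a set limit, 3 SD over mean compound inhibition, in both replicates, cut at about 43% in these data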;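 note: modified DeaD lifespan yeast strain shifted to restrictive glucose medium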); details: OD615, 48 h, at 10 µM, stronger effect = higher value
[11] = doxorubicin toxicity protection in MRP-1 cells – H69AR cells, CellTiter-Glo, duplicate, MRP-1 activator project, pilot screen (AID 807;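 active = viability increase at or above a cutoff of the median across tested compounds plus 3 SD, cut at about 8.5% in these data, passing the limit was not always enough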;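 note: compound pretreatment 18-22 h then 72 h combined with doxorubicin; 0% = doxorubicin alone and 100% = vehicle without doxorubicin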); details: H69AR viability with doxorubicin, CellTiter-Glo luminescence; at 10 µM; stronger effect = higher value
[12] = viability of HCT116 without oncogenic beta-catenin – human colon tumor cells, pilot screen (AID 823;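 active = cell viability at or below a set limit in both duplicate runs, the limit being the all-compound median minus 4 SD, cut at about 23% in these data, passing the limit was not always enough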;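 note: 0% = wells killed by 20 µM Hyamine and 100% = untreated DMSO cell wells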); details: HCT116 beta-catenin knockout viability, CellTiter-Glo, 60 h; at 10 µM; stronger effect = lower value
[13] = viability of PTEN-null HCT116 cells – cell-based, HCT116 clonal line, CellTiter-Glo, pilot screen (AID 824;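 active = viability at or below 27.92% in each of two runs, the all-compound median minus 4 SD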;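 note: 0% = 20 µM Hyamine control and 100% = vehicle cell control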); details: HCT116 PTEN-deleted viability, 60 h, at 10 µM, stronger effect = lower value
[14] = RAM pathway blockade in budding yeast – dse1pr::URA3 reporter, 5-FOA selection, pilot screen (AID 869;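 active = inhibition over a set limit, the all-compound mean plus 3 SD, in both replicate runs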;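 note: 0% = DMSO wells with no growth and 100% = 10 µM 1-NA-PP1 with full growth; RAM network block rescues cells from 5-FOA so hits raise OD615 growth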); details: S. cerevisiae dse1pr::URA3 5-FOA growth, OD615, 2 d; at 10 µM; stronger effect = higher value; strain carries analog-sensitive mutant Cbk1 kinase
[15] = RAM signaling pathway blockade in yeast – S. cerevisiae, Pdr1DBD-CYC8 efflux-inhibited sensitized strain, primary screen (AID 1298;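 active = RAM network inhibition above 8.4% in each of two replicates, 3 SD over the compound average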;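 note: 0% = DMSO untreated cells without growth and 100% = 10 µM 1-NA-PP1 full growth; higher means more yeast growth rescued from 5-FOA killing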); details: S. cerevisiae cbk1-as DSE1-URA3 strain, 5-FOA growth OD615, 2 d; at 50 µM; stronger effect = higher value
[16] = H69AR cells + 2 uM doxorubicin, measured here: viability with 2 uM doxorubicin, stronger effect = lower value
[17] = H69AR cells, compound alone cytotoxicity

Row | SMILES | viability [1] [%] | Her2 level [2] | viability [3] | viability [4] | viability [5] | differential viability (reversal) ([6]; H69AR cells + 2 uM doxorubicin) | viability [6, 16] [%] | viability [6, 17] [%] | inhibition [7] | inhibition [8] | growth inhibition [9] | growth inhibition [10] | viability increase [11] | viability [12] | viability [13] | inhibition [14] | RAM network inhibition [15]
1 | Cn1cccc1Cc1nnc(SCC(=O)NCc2ccc(F)cc2)n1-c1ccc(F)cc1 | 94.5 | 108% (inactive) | 94.5% (inactive) | 80.9% (inactive) | 89% (inactive) | -4% (inactive) | 93 | 89 | -1.07% (inactive) | 13.3% (inactive) | -3.33% (inactive) | 8.56% (inactive) | -0.43% (inactive) | 97.6% (inactive) | 93.4% (inactive) | 2.13% (inactive) | 6.3% (inactive)
2 | Cc1nn(C(=O)c2ccoc2C)c(N)c1-c1ccccc1 | 101 | 88.5% (inactive) | 101% (inactive) | 85.9% (inactive) | 92.1% (inactive) | 12.6% (inactive) | 79.5 | 92.1 | -6.27% (inactive) | -2.33% (inactive) | 13% (inactive) | 10.9% (inactive) | 2.64% (inactive) | 78.8% (inactive) | 84.3% (inactive) | 1.68% (inactive) | 7.07% (inactive)
3 | CCOc1ccc(Cn2nnc(C(=O)NCc3ccc(OC)cc3)c2N)cc1 | 95 | 102% (inactive) | 95% (inactive) | 74.3% (inactive) | 89.5% (inactive) | -2.11% (inactive) | 91.6 | 89.5 | -4.67% (inactive) | -4.33% (inactive) | -3.91% (inactive) | -6.16% (inactive) | -0.43% (inactive) | 95.8% (inactive) | 94.8% (inactive) | 2.19% (inactive) | 4.7% (inactive)
4 | C=CCn1c(SC(C)C(=O)NC2(C#N)CCCCC2)nnc1-c1ccc(OC)cc1 (stereo not drawn) | 90 | 73.5% (inactive) | 90% (inactive) | 109% (inactive) | 92.2% (inactive) | 13.9% (inactive) | 78.3 | 92.2 | -7.07% (inactive) | -5.25% (inactive) | -4.51% (inactive) | -9.22% (inactive) | -2.25% (inactive) | 90% (inactive) | 87.7% (inactive) | 1.29% (inactive) | 0.47% (inactive)
5 | CCOC(=O)c1oc2c(CN3CCN(C)CC3)c(O)ccc2c(=O)c1-c1ccccc1OC | 94 | 110% (inactive) | 94% (inactive) | 99.5% (inactive) | 93.1% (inactive) | -0.225% (inactive) | 93.3 | 93.1 | 0% (inactive) | 0.5% (inactive) | -13% (inactive) | -15.5% (inactive) | -1.3% (inactive) | 103% (inactive) | 94% (inactive) | 3.98% (inactive) | 1.2% (inactive)
6 | CCOc1ccc(Cn2nnc(C(=O)Nc3cc(C)cc(C)c3)c2N)cc1 | 89.5 | 90.5% (inactive) | 89.5% (inactive) | 80.4% (inactive) | 86.2% (inactive) | 7.9% (inactive) | 78.3 | 86.2 | 0% (inactive) | -3.28% (inactive) | -7.71% (inactive) | 1.04% (inactive) | -3.02% (inactive) | 73% (inactive) | 77.8% (inactive) | 3.23% (inactive) | 8.35% (inactive)
7 | O=C(Nc1ccc(Cl)cn1)c1cccnc1 | 104 | 112% (inactive) | 104% (inactive) | 81.6% (inactive) | 70.1% (inactive) | -17.4% (inactive) | 87.6 | 70.1 | -0.52% (inactive) | -6.56% (inactive) | -8.23% (inactive) | -14.8% (inactive) | -4.65% (inactive) | 63% (inactive) | 62% (inactive) | 1.56% (inactive) | -0.47% (inactive)
8 | CCOC(=O)C1CCCN(C(=O)c2ccc(CS(=O)(=O)c3ccc(Br)cc3)o2)C1 (stereo not drawn) | 85.5 | 102% (inactive) | 85.5% (inactive) | 79.5% (inactive) | 95.6% (inactive) | -1.7% (inactive) | 97.3 | 95.6 | -2.93% (inactive) | -3.83% (inactive) | -9.14% (inactive) | -18.5% (inactive) | -1.86% (inactive) | 100% (inactive) | 98.6% (inactive) | 1.39% (inactive) | 3.92% (inactive)
9 | O=C(c1cnc2n(c1=O)CCS2)N1CCc2ccccc21 | 99.5 | 83% (inactive) | 99.5% (inactive) | 96% (inactive) | 101% (inactive) | 3.18% (inactive) | 98.1 | 101 | -2.13% (inactive) | 0.16% (inactive) | -3.25% (inactive) | -7.63% (inactive) | 0.01% (inactive) | 97% (inactive) | 102% (inactive) | 1.24% (inactive) | -0.32% (inactive)
10 | CCOC(=O)N1CCN(C(c2ccc(Cl)cc2)c2sc3nc(C)nn3c2O)CC1 (stereo not drawn) | 94 | 89% (inactive) | 94% (inactive) | 87.7% (inactive) | 94.7% (inactive) | -8.7% (inactive) | 103 | 94.7 | -4.67% (inactive) | 0.33% (inactive) | 1.38% (inactive) | 1.06% (inactive) | 0.03% (inactive) | 98.4% (inactive) | 106% (inactive) | 0.72% (inactive) | 6.22% (inactive)
11 | COc1cccc(-c2nc3n(n2)C(c2ccccc2Cl)C(C(N)=O)=C(C)N3)c1 (stereo not drawn) | 91 | 94% (inactive) | 91% (inactive) | 74.3% (inactive) | 90.4% (inactive) | 14.6% (inactive) | 75.8 | 90.4 | -0.8% (inactive) | -5.17% (inactive) | -7.99% (inactive) | -0.24% (inactive) | -3.31% (inactive) | 82.8% (inactive) | 82.2% (inactive) | 0.735% (inactive) | 3.45% (inactive)
12 | Cc1occc1C(=O)N1CCN(c2ncccn2)CC1 | 87 | 118% (inactive) | 87% (inactive) | 99.6% (inactive) | 95.8% (inactive) | 8.91% (inactive) | 86.9 | 95.8 | 2.56% (inactive) | -5.83% (inactive) | -15.2% (inactive) | -1.04% (inactive) | -0.73% (inactive) | 101% (inactive) | 91.9% (inactive) | 1.98% (inactive) | 1.89% (inactive)
13 | O=C1C/C(=C/NCc2ccccc2)C(=O)N1 | 93 | 111% (inactive) | 93% (inactive) | 95.5% (inactive) | 97.2% (inactive) | -4.96% (inactive) | 102 | 97.2 | 2.08% (inactive) | -9% (inactive) | -6.49% (inactive) | 0.205% (inactive) | 0.43% (inactive) | 99.7% (inactive) | 102% (inactive) | 1.04% (inactive) | 2.77% (inactive)
14 | COC(=O)Cn1c(CN2CCOCC2)nc2c1c(=O)n(C)c(=O)n2C | 81.5 | 86.5% (inactive) | 81.5% (inactive) | 89.2% (inactive) | 99.8% (inactive) | 5.79% (inactive) | 94 | 99.8 | -4% (inactive) | -2% (inactive) | -0.42% (inactive) | 1.05% (inactive) | -0.73% (inactive) | 104% (inactive) | 96.7% (inactive) | 1.2% (inactive) | -1.44% (inactive)
15 | Cc1ccc(-n2c3c(cc(C(=O)NC4CCSC4=O)c2=O)C(=O)CC(C)(C)C3)cc1 (stereo not drawn) | 101 | 99.5% (inactive) | 101% (inactive) | 85.4% (inactive) | 85.3% (inactive) | 14.6% (inactive) | 70.7 | 85.3 | -1.69% (inactive) | -0.67% (inactive) | -1.71% (inactive) | -9.19% (inactive) | -2.78% (inactive) | 99.1% (inactive) | 101% (inactive) | 2.32% (inactive) | 4.09% (inactive)
16 | CC1CCCCN1CCNC(=O)c1ccc2c(=O)n(CCc3ccccc3)c(=O)[nH]c2c1 (stereo not drawn) | 91 | 72.5% (inactive) | 91% (inactive) | 53.6% (inactive) | 93.5% (inactive) | 12.7% (inactive) | 80.8 | 93.5 | -5% (inactive) | 1.17% (inactive) | -23.3% (inactive) | -18.5% (inactive) | -4.81% (inactive) | 76.9% (inactive) | 73.4% (inactive) | 1.27% (inactive) | 8.68% (inactive)
17 | CCOC(=O)C1=C(C)N(C)C(=O)NC1c1ccccc1OC (stereo not drawn) | 97 | 88% (inactive) | 97% (inactive) | 88.2% (inactive) | 175% (inactive) | 64.2% (inactive) | 110 | 175 | -8.24% (inactive) | 2.46% (inactive) | -4.28% (inactive) | -3.44% (inactive) | 0.16% (inactive) | 97.9% (inactive) | 93.4% (inactive) | 0.97% (inactive) | 2.01% (inactive)
18 | COc1ccc(-c2nc(CSCC(=O)N3CCN(c4cccc(C)c4)C(C)C3)c(C)o2)cc1OC (stereo not drawn) | 102 | 67.5% (inactive) | 102% (inactive) | 54.6% (inactive) | 85.7% (inactive) | -5.97% (inactive) | 91.7 | 85.7 | -2.27% (inactive) | 1.33% (inactive) | -4.45% (inactive) | 8.39% (inactive) | 0.02% (inactive) | 56.9% (inactive) | 56.4% (inactive) | 1.96% (inactive) | 7.25% (inactive)
19 | CC(=O)N1c2c(cc(Br)cc2S(=O)(=O)NCC2COc3ccccc3O2)CC1C (stereo not drawn) | 97.5 | 85% (inactive) | 97.5% (inactive) | 88.9% (inactive) | 81.7% (inactive) | -2.64% (inactive) | 84.3 | 81.7 | -5.34% (inactive) | -2.06% (inactive) | -0.935% (inactive) | 8.23% (inactive) | 0.21% (inactive) | 83.2% (inactive) | 81% (inactive) | 0.495% (inactive) | 0.61% (inactive)
